In PubChem BioAssay (EPA / NIEHS):
Inconclusive results are not listed. Activity calls are given as the source filed them. How the source made its calls, unless noted: active means hit-call score of the fitted dose curve at least 0.9, where 1 is the maximum; inactive means score below 0.9.

Legend:
[1] = ATG_DR4_LXR_CIS: Attagene CIS-FACTORIAL HepG2 Assay for human Liver X Receptor (LXR), DR4 submotif (AID 2282929); conditions: HepG2 Attagene DR4 cis-reporter, mRNA transcription; actives raise or lower the signal
Summary of the method: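 Cells were transfected with multiple reporter transcription units, exposed to chemicals for 24 hours, then lysed for RNA. Reporter mRNA induction was measured by RT-PCR with capillary electrophoresis detection and fitted in both directions relative to DMSO.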

[2] = molecular target: Transcription factor E2F1 (Homo sapiens) (UniProt Q01094); assay: ATG_E2F_CIS: Attagene CIS-FACTORIAL HepG2 Assay for human E2F Transcription Factor 1 (AID 2282935); conditions: HepG2 Attagene cis-reporter, E2F reporter RNA transcripts; actives raise or lower the signal
Transcription factor E2F1 (Homo sapiens), sequence (Q01094 whole entry, looked up): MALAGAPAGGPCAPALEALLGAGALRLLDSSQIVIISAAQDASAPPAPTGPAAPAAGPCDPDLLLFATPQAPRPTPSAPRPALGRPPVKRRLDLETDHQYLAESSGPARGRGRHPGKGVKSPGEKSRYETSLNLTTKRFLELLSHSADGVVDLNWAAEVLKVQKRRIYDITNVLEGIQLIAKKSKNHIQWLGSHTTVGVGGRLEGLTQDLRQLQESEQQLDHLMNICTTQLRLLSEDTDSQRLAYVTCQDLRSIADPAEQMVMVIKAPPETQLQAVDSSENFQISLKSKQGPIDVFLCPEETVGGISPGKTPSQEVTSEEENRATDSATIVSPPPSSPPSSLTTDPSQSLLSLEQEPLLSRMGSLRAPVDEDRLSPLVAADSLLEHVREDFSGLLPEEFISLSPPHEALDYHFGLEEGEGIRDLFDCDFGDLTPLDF
Summary of the method: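 Cis-element reporter mRNA induction in transiently transfected HepG2, 24 h exposure. Activity fitted in both directions relative to DMSO negative control.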

[3] = ATG_GRE_CIS: Attagene CIS-FACTORIAL HepG2 Assay for human Glucocorticoid Response Elements (GRE) (AID 2282947); conditions: HepG2 GRE cis-reporter, Attagene multiplex mRNA; actives raise or lower the signal
Summary of the method: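 Transient MRTU transfection of human HepG2 liver cells; cis-regulated reporters report endogenous factors. 24 h dosing → RNA isolation → RT-PCR → 6-FAM primer extension → HpaI cut → CE fragment analysis. Bidirectional fit, DMSO negative control.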

[4] = molecular target: Hypoxia-inducible factor 1-alpha (Homo sapiens) (UniProt Q16665); assay: ATG_HIF1a_CIS: Attagene CIS-FACTORIAL HepG2 Assay for human Hypoxia Inducible Factor 1 (HIF1A) (AID 2282951); conditions: HepG2 Attagene cis-factorial HIF1a reporter transcription; actives raise or lower the signal
Hypoxia-inducible factor 1-alpha (Homo sapiens), sequence (Q16665 whole entry, looked up): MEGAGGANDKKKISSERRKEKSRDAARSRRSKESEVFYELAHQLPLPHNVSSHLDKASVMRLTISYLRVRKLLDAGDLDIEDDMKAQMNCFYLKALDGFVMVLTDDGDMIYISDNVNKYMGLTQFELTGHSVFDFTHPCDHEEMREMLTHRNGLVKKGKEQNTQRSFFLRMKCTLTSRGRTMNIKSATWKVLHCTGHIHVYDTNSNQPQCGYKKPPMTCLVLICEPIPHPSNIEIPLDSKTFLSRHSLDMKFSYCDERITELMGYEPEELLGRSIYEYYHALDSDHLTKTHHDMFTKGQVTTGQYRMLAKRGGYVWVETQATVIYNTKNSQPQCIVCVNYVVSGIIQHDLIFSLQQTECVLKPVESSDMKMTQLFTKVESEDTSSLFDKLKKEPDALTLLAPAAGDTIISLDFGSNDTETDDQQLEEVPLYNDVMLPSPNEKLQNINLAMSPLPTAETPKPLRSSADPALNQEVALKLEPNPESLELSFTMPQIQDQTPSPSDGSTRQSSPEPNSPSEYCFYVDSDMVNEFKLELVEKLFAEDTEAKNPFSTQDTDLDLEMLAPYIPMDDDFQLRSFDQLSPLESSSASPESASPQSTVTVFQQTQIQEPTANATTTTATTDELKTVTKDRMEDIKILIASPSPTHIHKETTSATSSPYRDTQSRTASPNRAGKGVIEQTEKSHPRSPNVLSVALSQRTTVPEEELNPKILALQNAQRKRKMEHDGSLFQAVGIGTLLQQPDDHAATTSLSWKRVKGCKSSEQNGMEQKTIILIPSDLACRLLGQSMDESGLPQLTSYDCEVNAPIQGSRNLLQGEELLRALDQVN
Summary of the method: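 Measures endogenous transcription-factor activity through cis-regulated reporter mRNA in HepG2. Cells dosed 24 h; transcripts quantified by RT-PCR with 6-FAM-labelled products separated by capillary electrophoresis; DMSO serves as negative control.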

[5] = molecular target: Hepatocyte nuclear factor 6 (Homo sapiens) (UniProt Q9UBC0); assay: ATG_HNF6_CIS: Attagene CIS-FACTORIAL HepG2 Assay for human Hepatocyte Nuclear Factor 6 (HNF6) (AID 2282952); conditions: HepG2 Attagene cis-factorial HNF6 reporter transcription; actives raise or lower the signal
Hepatocyte nuclear factor 6 (Homo sapiens), sequence (Q9UBC0 whole entry, looked up): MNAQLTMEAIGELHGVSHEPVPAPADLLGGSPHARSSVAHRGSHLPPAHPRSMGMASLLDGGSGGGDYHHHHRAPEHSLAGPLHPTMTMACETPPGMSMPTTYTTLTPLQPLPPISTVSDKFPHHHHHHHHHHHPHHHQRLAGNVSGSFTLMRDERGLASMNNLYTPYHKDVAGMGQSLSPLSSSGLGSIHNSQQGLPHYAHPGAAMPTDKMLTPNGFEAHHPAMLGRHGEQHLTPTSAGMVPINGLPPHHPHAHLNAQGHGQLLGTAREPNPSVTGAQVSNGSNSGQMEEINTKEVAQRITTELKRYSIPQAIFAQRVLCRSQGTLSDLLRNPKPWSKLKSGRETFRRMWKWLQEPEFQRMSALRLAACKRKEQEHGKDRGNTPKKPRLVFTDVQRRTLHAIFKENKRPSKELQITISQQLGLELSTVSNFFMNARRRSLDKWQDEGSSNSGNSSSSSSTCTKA
Summary of the method: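 HepG2 cells transiently transfected with cis-element-driven multiple reporter transcription units, dosed 24 h; reporter mRNA quantified by RT-PCR, FAM primer extension, HpaI digestion and capillary electrophoresis; bidirectional fit versus DMSO baseline.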

[6] = molecular target: Heat shock factor protein 1 (Homo sapiens) (UniProt Q00613); assay: ATG_HSE_CIS: Attagene CIS-FACTORIAL HepG2 Assay for human Heat Shock Transcription Factor 1 (HSE) (AID 2282953); conditions: HepG2 HSE cis-reporter, Attagene RNA transcription; actives raise or lower the signal
Heat shock factor protein 1 (Homo sapiens), sequence (Q00613 whole entry, looked up, the tested form may be a part): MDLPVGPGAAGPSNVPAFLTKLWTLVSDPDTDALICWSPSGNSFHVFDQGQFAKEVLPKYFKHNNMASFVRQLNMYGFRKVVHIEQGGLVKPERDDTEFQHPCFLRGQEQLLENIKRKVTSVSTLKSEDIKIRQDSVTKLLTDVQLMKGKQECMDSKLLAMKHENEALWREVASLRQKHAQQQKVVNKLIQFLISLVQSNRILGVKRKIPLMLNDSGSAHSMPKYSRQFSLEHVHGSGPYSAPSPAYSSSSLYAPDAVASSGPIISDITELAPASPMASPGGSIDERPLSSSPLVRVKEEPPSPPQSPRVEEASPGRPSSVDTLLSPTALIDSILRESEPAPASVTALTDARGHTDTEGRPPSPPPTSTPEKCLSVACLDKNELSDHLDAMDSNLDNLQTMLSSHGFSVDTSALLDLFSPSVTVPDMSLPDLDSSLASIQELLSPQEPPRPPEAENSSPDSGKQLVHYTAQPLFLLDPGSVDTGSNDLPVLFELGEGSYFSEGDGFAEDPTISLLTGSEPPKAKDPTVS
Summary of the method: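 Cells were transfected with cis-element-driven reporter constructs, dosed for 24 h, then total RNA was reverse-transcribed and reporter cDNA amplified, FAM-labelled and digested with HpaI. Fragments were resolved by capillary electrophoresis; gain or loss was fitted against DMSO.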

[7] = ATG_TA_CIS: Attagene CIS-FACTORIAL HepG2 Assay for human TA Basal Promoter (AID 2282964); conditions: HepG2 Attagene CIS-factorial TA basal promoter reporter; actives raise or lower the signal
Summary of the method: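 Steps: transfect HepG2 with MRTUs; dose 24 h; isolate RNA, DNase-treat, reverse-transcribe; PCR and FAM-label reporter cDNA; digest with HpaI 2h at 37 C; run capillary electrophoresis. Activity fitted both directions against DMSO.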

[8] = ATG_TCF_b_cat_CIS: Attagene CIS-FACTORIAL HepG2 Assay for human T-Cell-Factor with beta-catenin (TCF/b-cat) (AID 2282965); conditions: HepG2 TCF/beta-catenin cis-reporter transcription, actives raise or lower the signal
Summary of the method: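 Endogenous TCF/LEF activity read as reporter transcript level via RT-PCR and capillary electrophoresis fluorescence in transfected HepG2, 24 h exposure; gain or loss of signal fitted against DMSO controls.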

[9] = molecular target: Transcriptional activator Myb (Homo sapiens) (UniProt P10242); assay: ATG_Myb_CIS: Attagene CIS-FACTORIAL HepG2 Assay for human Myeloblastosis (Myb) Proto-Oncogene Transcription Factor (AID 2282986); conditions: HepG2 Attagene CIS-FACTORIAL Myb reporter transcription; actives raise or lower the signal
Transcriptional activator Myb (Homo sapiens), sequence (P10242 whole entry, looked up): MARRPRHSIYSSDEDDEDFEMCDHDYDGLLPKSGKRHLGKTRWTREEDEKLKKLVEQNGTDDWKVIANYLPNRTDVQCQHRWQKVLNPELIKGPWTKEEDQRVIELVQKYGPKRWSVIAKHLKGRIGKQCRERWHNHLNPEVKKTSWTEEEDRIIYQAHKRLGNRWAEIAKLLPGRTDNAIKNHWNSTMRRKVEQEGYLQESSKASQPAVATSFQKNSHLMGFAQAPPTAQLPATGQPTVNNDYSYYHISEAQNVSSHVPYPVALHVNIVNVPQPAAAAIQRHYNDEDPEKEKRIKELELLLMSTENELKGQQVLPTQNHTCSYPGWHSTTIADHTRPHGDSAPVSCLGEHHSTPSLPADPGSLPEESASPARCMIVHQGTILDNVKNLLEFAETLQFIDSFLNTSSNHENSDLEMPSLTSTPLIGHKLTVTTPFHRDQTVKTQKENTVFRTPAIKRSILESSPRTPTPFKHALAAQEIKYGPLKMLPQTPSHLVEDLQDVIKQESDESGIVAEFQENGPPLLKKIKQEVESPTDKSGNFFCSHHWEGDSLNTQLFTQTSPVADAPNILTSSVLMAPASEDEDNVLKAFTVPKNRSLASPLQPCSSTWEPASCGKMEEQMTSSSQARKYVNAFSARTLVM
Summary of the method: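 Steps: transfect HepG2 with cis-regulated reporter units; dose with chemical for 24 h; isolate RNA, reverse-transcribe, PCR-amplify and FAM-label reporter sequences; digest with HpaI; resolve by capillary electrophoresis. Activity fitted in both directions relative to DMSO.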

[10] = molecular target: Nuclear respiratory factor 1 (Homo sapiens) (UniProt Q16656); assay: ATG_NRF1_CIS: Attagene CIS-FACTORIAL HepG2 Assay for human Nuclear Respiratory Factor 1 (NRF1) Orphan Gene (AID 2282987); conditions: HepG2 NRF1 cis-element reporter, Attagene multiplex; actives raise or lower the signal
Nuclear respiratory factor 1 (Homo sapiens), sequence (Q16656 whole entry, looked up, the tested form may be a part): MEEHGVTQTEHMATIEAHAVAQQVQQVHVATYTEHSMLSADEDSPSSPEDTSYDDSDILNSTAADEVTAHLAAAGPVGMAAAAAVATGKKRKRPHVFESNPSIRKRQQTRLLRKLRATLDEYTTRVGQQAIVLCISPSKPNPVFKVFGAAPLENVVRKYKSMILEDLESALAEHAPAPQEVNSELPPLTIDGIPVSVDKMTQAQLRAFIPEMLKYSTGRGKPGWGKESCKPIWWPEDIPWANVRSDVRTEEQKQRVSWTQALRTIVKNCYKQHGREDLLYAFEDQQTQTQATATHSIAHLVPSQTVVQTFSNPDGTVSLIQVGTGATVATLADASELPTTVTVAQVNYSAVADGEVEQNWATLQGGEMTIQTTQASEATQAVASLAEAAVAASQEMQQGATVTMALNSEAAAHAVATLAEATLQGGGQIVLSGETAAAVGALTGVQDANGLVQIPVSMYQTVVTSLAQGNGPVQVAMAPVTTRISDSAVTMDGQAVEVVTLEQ
Summary of the method: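 Fluorescence intensity of labelled reporter cDNA fragments, resolved by capillary electrophoresis, served as readout for NRF1 cis-element activity. Transiently transfected HepG2 cells were dosed for 24 hours; activity in either direction was fitted against DMSO negative control.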

[11] = ATG_NFI_CIS: Attagene CIS-FACTORIAL HepG2 Assay for human Nuclear Factor I (NFI) (AID 2282989); conditions: HepG2 cis-regulatory reporter, NFI response element transcription; actives raise or lower the signal
Summary of the method: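 HepG2, transient MRTU, 24 h exposure; RNA→cDNA→PCR→FAM label→HpaI→CE fluorescence. Bidirectional fit, DMSO = baseline.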

[12] = molecular target: Myc proto-oncogene protein (Homo sapiens) (UniProt P01106); assay: ATG_Myc_CIS: Attagene CIS-FACTORIAL HepG2 Assay for human Myelocytomatosis (Myc) Proto-Oncogene Transcription Factor (AID 2282990); conditions: HepG2, Attagene cis-reporter transcription factor activity; actives raise or lower the signal
Myc proto-oncogene protein (Homo sapiens), sequence (P01106 whole entry, looked up, the tested form may be a part): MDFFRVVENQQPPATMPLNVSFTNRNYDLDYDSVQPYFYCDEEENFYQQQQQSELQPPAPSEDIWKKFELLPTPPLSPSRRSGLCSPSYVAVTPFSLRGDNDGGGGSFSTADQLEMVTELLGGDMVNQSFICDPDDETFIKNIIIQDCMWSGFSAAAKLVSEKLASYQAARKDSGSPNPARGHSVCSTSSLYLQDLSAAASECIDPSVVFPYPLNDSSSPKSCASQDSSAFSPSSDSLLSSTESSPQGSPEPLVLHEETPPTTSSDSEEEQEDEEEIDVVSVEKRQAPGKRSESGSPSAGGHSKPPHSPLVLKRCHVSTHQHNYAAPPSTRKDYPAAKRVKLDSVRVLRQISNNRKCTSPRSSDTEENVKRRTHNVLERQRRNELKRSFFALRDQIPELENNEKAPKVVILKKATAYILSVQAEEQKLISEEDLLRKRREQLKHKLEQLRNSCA
Summary of the method: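 After 24 h chemical treatment of HepG2 cells carrying multiplexed cis-regulated reporter constructs, reporter transcripts quantified by RT-PCR and capillary electrophoresis of fluorescent fragments. Gain or loss fitted against DMSO baseline.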

[13] = ATG_NRF2_ARE_CIS: Attagene CIS-FACTORIAL HepG2 Assay for human Nuclear Factor Erythroid 2 Related Factor 2 (NFR2) response to Antioxidant Response Elements (ARE) (AID 2282992); conditions: HepG2 Attagene ARE/NRF2 reporter, transcription factor activity; actives raise or lower the signal;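 on AC50: reporter mRNA level measured by RT-PCR and capillary electrophoresis fluorescence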
Summary of the method: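 Multiplexed reporter mRNA profiling in HepG2 after a 24 h chemical exposure. Curves fitted in both directions relative to DMSO negative control.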

[14] = ATG_Oct_MLP_CIS: Attagene CIS-FACTORIAL HepG2 Assay for human Octamer-Binding Transcription Factor (Oct) (AID 2282993); conditions: HepG2 Attagene cis-factorial Oct reporter, mRNA; actives raise or lower the signal
Summary of the method: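 Multiplexed cis-reporter assay in human liver HepG2 cells, 24 h incubation. Reporter RNA amplified and labelled, then resolved by capillary electrophoresis; DMSO serves as negative control and baseline.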

[15] = molecular target: Cellular tumor antigen p53 (Homo sapiens) (UniProt P04637); assay: ATG_p53_CIS: Attagene CIS-FACTORIAL HepG2 Assay for human p53 Transcription Factor (AID 2282994); conditions: HepG2 p53 cis-element reporter, Attagene mRNA; actives raise or lower the signal
Cellular tumor antigen p53 (Homo sapiens), sequence (P04637 whole entry, looked up): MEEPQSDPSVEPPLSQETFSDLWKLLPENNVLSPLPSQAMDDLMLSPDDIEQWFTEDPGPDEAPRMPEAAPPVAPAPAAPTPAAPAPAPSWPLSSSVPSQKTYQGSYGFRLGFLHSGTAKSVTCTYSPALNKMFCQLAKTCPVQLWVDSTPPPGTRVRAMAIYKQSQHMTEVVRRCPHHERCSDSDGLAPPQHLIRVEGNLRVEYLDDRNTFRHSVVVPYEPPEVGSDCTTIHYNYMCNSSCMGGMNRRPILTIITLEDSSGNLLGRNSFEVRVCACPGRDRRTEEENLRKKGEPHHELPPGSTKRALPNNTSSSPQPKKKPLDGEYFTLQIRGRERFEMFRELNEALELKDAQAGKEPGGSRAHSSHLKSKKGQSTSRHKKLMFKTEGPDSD
Summary of the method: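 Multiplexed reporter mRNA assay in human HepG2 liver cells; cis-regulated units report endogenous factor activity. Values come from bidirectional curve fitting against DMSO negative control after 24 h treatment.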

[16] = molecular target: Nuclear receptor subfamily 1 group I member 2 (Homo sapiens) (UniProt O75469); assay: ATG_PXR_TRANS: Attagene TRANS-FACTORIAL HepG2 Assay for human Pregnane X Receptor (PXR) (AID 2283008; active means hit-call score of the fitted dose curve at least 0.9, where 1 is the maximum)
Nuclear receptor subfamily 1 group I member 2 (Homo sapiens), sequence (O75469 whole entry, looked up, the tested form may be a part): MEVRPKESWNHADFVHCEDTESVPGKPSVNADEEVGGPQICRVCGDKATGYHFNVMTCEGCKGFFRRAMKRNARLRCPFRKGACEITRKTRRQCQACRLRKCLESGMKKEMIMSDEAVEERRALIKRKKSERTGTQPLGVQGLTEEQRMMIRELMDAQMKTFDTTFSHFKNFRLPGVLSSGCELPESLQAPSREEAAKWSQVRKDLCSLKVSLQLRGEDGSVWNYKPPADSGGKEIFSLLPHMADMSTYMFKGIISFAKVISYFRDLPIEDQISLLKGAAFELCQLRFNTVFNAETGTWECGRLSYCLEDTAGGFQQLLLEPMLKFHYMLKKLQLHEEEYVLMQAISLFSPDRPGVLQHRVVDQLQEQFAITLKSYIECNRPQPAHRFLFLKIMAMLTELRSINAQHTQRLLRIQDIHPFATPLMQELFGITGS
Summary of the method: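 Measures mRNA induction of a GAL4-UAS-driven reporter in human HepG2 cells transiently expressing PXR fused to Gal4, following 24 h treatment. DMSO served as negative control and baseline.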

[17] = ATG_XTT_Cytotoxicity: Cytotoxicity Assessment in the Attagene TRANS-FACTORIAL HepG2 Assay (AID 2283584; active means hit-call score of the fitted dose curve at least 0.9, where 1 is the maximum)
Summary of the method: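 HepG2 human liver cells, transiently transfected with multiple GAL4-UAS reporter units, were dosed and read at 24 h by XTT as cell number. Loss of signal was fitted relative to DMSO negative control baseline.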

[18] = ATG_TGFb_CIS: Attagene CIS-FACTORIAL HepG2 Assay for human Transforming Growth Factor (TGF) (AID 2282967); conditions: HepG2 Attagene CIS TGFb reporter, mRNA transcription; actives raise or lower the signal
Summary of the method: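 Cells were dosed for 24 hours, after which total RNA was reverse-transcribed and reporter sequences amplified, labeled and sized by capillary electrophoresis. Activity was fitted in both directions against DMSO.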

[19] = ATG_CRE_CIS: Attagene CIS-FACTORIAL HepG2 Assay for human cAMP Responsive Element (CRE) binding protein 3 (AID 2282926); conditions: HepG2 CRE cis-reporter, Attagene multiplexed mRNA; actives raise or lower the signal
Summary of the method: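 HepG2 cells transiently transfected with a multiplexed reporter library (CRE-driven unit among them) were dosed for 24 h. Reporter mRNA was quantified by RT-PCR, fluorescent labelling, HpaI digestion and capillary electrophoresis, with bidirectional fitting against DMSO baseline.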

[20] = ATG_GLI_CIS: Attagene CIS-FACTORIAL HepG2 Assay for human Zinc Finger Protein GLI1 (AID 2282945); conditions: HepG2, Attagene cis-factorial reporter mRNA, GLI element; actives raise or lower the signal
Summary of the method: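 Bidirectional curve fits relative to DMSO, using reporter mRNA levels from RT-PCR plus capillary electrophoresis. Cells were HepG2 transiently carrying cis-regulated reporter constructs, harvested 24 h after dosing.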

Measured: AC50

CCCCCC1CCCC(=O)O1 (stereo unspecified)
not listed: [18] | [19] | [20]
inactive: all other assays above

COc1c2occc2cc2ccc(=O)oc12
inactive: [1] | [2] | [3] | [7] | [8] | [18] | [9] | [14] | [15] | [17]
active: [16] 14.5 µM

c1cc[c]([Bi]([c]2ccccc2)[c]2ccccc2)cc1
active: [1] 5.72 µM | [13] 48.9 µM | [16] 2.73 µM
not listed: [2] | [15] | [18]
inactive: all other assays above

CNC(=C[N+](=O)[O-])NCCSCc1csc(CN(C)C)n1
not listed: [4] | [7] | [12] | [16]
inactive: all other assays above

c1cc(N(CC2CO2)CC2CO2)ccc1Cc1ccc(N(CC2CO2)CC2CO2)cc1 (stereo unspecified)
active: [1] 27.3 µM | [20] 26.4 µM | [4] 6.64 µM | [6] 18.6 µM | [7] 26.1 µM | [8] 26.1 µM | [11] 5.98 µM | [14] 8.18 µM | [15] 20.8 µM
not listed: [18] | [19]
inactive: all other assays above

CC=CC(=O)O
active: [4] 56 µM
not listed: [2] | [8] | [15] | [19]
inactive: all other assays above

O=C(Oc1ccccc1)c1ccccc1
not listed: [3] | [7] | [15] | [19] | [20]
inactive: all other assays above

COC(=O)[C@]1(C)CCC[C@@]2(C)[C@H]1CC=C1C=C(C(C)C)CC[C@@H]12
active: [6] 26.4 µM | [13] 32.2 µM | [16] 25.1 µM
not listed: [2] | [7] | [8] | [19]
inactive: all other assays above

CCCCCCOC(=O)CCCCCCCC(=O)OCCCCCC
not listed: [2] | [8] | [12] | [15] | [18]
inactive: all other assays above

O=C(C1CCCCC1)N1CC(=O)N2CCc3ccccc3C2C1 (stereo unspecified)
active: [16] 8.4 µM
not listed: [1] | [4] | [5] | [17] | [18]
inactive: all other assays above

CC/C=C\CCCCCO
not listed: [7] | [8] | [18] | [20]
inactive: all other assays above

CC(O)(P(=O)(O)O)P(=O)(O)O
not listed: [2] | [3] | [4] | [15] | [16] | [20]
inactive: all other assays above

CCOc1ccc2c(c1)C(C)CC(C)(C)N2 (stereo unspecified)
active: [16] 3.63 µM
not listed: [2] | [12] | [15] | [18] | [19]
inactive: all other assays above

C=CC(C)(CCC=C(C)C)OC(=O)c1ccccc1 (stereo unspecified)
active: [1] 34.2 µM | [12] 131 µM | [13] 98 µM | [16] 8.68 µM
not listed: [7] | [8] | [19]
inactive: all other assays above

CC1(C)S[C@@H]2[C@H](NC(=O)[C@H](N)c3ccccc3)C(=O)N2[C@H]1C(=O)O
not listed: [2] | [4] | [8] | [12] | [18]
inactive: all other assays above

CC(=O)c1nccs1
not listed: [16] | [19]
inactive: all other assays above
